# Screening data (PubChem BioAssay)
# Rab9 prom act – Rab9 promoter activation; Huh7 Rab9 promoter-luciferase reporter, luminescence, 24 h; Potency, µM (top dose mostly 9.22 µM), without a hit: at the top dose activation, negative = inhibition, hits mostly activators; hit rate 2.8% among 320,000; AID 485297; note: % of control where 0% means no effect; nearly all actives have a fitted effect of over 60% in size
#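 Huh7 cells stably carrying Rab9 promoter–luciferase reporter, plated 1500 cells/well, compound added after 2 h and incubated 24 h at 37 °C; luciferase luminescence then read after 10 min with detection reagent.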
# NPC1 prom act – NPC1 promoter activation; Huh7 NPC1 promoter luciferase reporter, 24 h; Potency, µM (top dose mostly 9.22 µM), inactives show at the top dose activation, actives largely listed as activators; hit rate 2.4% among 320,000; note: % of control where 0% means no effect; nearly all actives have a fitted effect of over 60% in size
#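 Luminescence read-out of NPC1 promoter-driven luciferase in stably transfected Huh7 cells; compounds delivered in DMSO and left 24 h at 37C, 5% CO2, qHTS titration format.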
# SMN2 splice up – SMN2 splice variant enhancement; Potency, µM (series often up to 46.1 µM), inactives show top-dose activity change, positive = activation, hits mostly activators; HEK293 SMN2-luciferase splicing reporter, luminescence, 30-36 h; hit rate 2.8% among 210,000; note: % of control where 0% means no effect; nearly all actives have a fitted effect of over 55% in size
#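 qHTS luciferase splicing reporter: luminescence rises when SMN2 exon 7 is included in transfected HEK293 cells. Compound exposure lasted 30-36 h at 37C, with 4.5 mM final sodium butyrate as control, followed by a ONE-Glo read.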
# ELG1 genotox – genotoxicity induction in ELG1-luciferase HEK293T cells; HEK293T ELG1-luciferase reporter, luminescence, 16 h; Potency, µM (top dose mostly 46 µM), inactives show at the top dose activity change, positive = activation, hits mostly activators; hit rate 1.3% among 330,000; note: % of control where 0% means no effect; nearly all actives have a fitted effect of over 60% in size
#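 DMSO vehicle served as control against compound-treated ELG1-luciferase HEK293T cells; exposure lasted 16 hr at 37 °C and 5% CO2, followed by ONE-Glo luminescence detection after 30 min.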
# FLuc modulator – inhibits or activates purified firefly luciferase, miR-21 counter-screen | purified FLuc, Km substrates, luminescence inhibition | hit rate 6.9% among 360,000 | Potency, µM (doses to about 57.5 µM), for the others: top-dose activity change, negative = inhibition, most hits filed as inhibitors;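 note: plate controls were vehicle for no effect and reference inhibitor for full effect; nearly all actives have a fitted effect of over 55% in size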
# Target sequence (P08659 whole entry, looked up): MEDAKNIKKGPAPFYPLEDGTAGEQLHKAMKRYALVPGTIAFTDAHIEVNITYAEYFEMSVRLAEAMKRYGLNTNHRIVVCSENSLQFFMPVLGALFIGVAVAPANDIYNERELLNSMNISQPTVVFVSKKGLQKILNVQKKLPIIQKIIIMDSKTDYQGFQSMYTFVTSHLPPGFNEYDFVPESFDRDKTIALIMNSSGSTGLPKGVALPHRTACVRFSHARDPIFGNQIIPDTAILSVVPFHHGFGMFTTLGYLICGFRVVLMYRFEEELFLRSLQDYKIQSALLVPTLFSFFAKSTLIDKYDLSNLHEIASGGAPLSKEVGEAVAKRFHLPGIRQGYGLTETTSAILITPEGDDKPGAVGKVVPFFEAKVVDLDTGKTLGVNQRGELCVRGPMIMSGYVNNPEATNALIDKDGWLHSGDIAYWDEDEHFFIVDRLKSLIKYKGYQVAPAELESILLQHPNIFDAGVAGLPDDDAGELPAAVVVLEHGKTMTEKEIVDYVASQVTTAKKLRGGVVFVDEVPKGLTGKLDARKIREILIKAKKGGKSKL
#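 Biochemical qHTS of compounds, final roughly 60 µM downward over six points, against 10 nM purified firefly luciferase using Km concentrations of substrates (10 uM D-luciferin, 10 uM ATP) in Tris acetate pH 7.5 buffer; luminescence output.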
# Active calls of the source: *; ? = inconclusive; · = no result shown; [ ] = another dose, or the depositor's remark. Only some compounds are listed: those with a hit (about 7.4% of all), similar ones and a draw of the others. Calls come from the whole dose curve; as a rule, active = well fitted curve in the direction sought with a large enough effect; inconclusive = small, poorly fitted or top-dose-only effect, or another doubt; inactive = no such curve, though single readings can be large; an effect the other way counts as inactive or inconclusive. Potency is the fitted concentration of half-maximal effect.
SMILES,Rab9 prom act,NPC1 prom act,SMN2 splice up,ELG1 genotox,FLuc modulator
CNC(=S)N(CCCn1ccnc1)Cc1c(F)cccc1Cl,5.3%,-0.2%,·,-2.0%,0.6%
Cc1ccccc1NC(=O)c1c(C)oc2ccc(O)c(CN3CCCC3)c12,·,·,3.9%,·,-1.2%
O=C(NCc1ccccc1Cl)c1cnc2sc(N3CCOCC3)nn2c1=O,·,·,·,·,-4.4%
CCOc1ccc(-c2nc(CSc3nnc(N)s3)cs2)cc1,?,?,?,5.01µM*,1.9µM*
COc1ccc(OCCn2cc(/C=N/NC(=O)c3ccncc3)c3ccccc32)cc1,-2.7%,6.0%,-37.3%,-5.1%,?
CN(C)S(=O)(=O)c1ccc(N2CCCC2)c(C(=O)OCC(=O)N2CCN(c3ccccc3)CC2)c1,-1.8%,0.8%,·,-4.9%,-2.0%
Cc1c(CCC(=O)N[C@@H](C)C(=O)O)c(=O)oc2cc3oc4c(c3cc12)CCCC4,-6.4%,-2.7%,·,5.2%,10.7µM*
COc1ccc(/C=C/c2ccc3ccccc3[n+]2C)cc1OC,-11.3%,-4.0%,·,?,16.9µM*
Nc1c(N=Nc2cccc(Cl)c2)c(=O)[nH]n1-c1ccccc1,24.5%,14.2%,21.4%,4.8%,-2.8%
Cc1csc2nc(NC(=O)c3ccccc3)sc(=O)c12,17.5%,0.2%,·,?,4.26µM*
CCCCOc1ccc(C(=O)N(Cc2nc(-c3ccc(Cl)cc3)no2)C(C)C)cc1,·,·,4.2%,·,-1.0%
Cc1ccc(C)c(NC(=O)/C(C#N)=C/c2ccc[nH]2)c1,13.7%,23.6%,·,-0.3%,-3.6%
COc1ccc(CCNC(=O)/C(C#N)=C2\N=C(NC(=O)c3ccco3)c3ccccc32)cc1,-1.4%,-2.9%,·,-5.2%,3.4%
COc1ccc(-c2cc(C(=O)N/N=C(\C)c3cccnc3)c3ccccc3n2)cc1,?,?,·,?,0.675µM*
CCOc1ccc(CCNC(=O)CCc2nnc3ccc(N4CCCCC4)nn23)cc1OCC,-0.8%,-0.2%,·,-0.8%,-0.1%
Nn1c(SCC(=O)NC2CCCCC2)nnc1-c1ccccc1F,-1.0%,-2.3%,·,4.0%,2.5%
O=C(O)c1csc(Cc2ccccc2)n1,-5.2%,-4.0%,-11.3%,-1.2%,-14.0%
O=C(CCS(=O)(=O)c1ccccc1)Nc1ccc(-c2nc3ccccc3s2)c(O)c1,1.26µM*,?,2.51µM*,14.1%,2.6%
CCOC(=O)c1sc(=NC(=O)c2ccco2)n(C)c1C,?,-12.3%,14.1µM*,3.7%,15.1µM*
COc1cccc(NC(=O)Nn2cnnc2)c1,-0.3%,-1.6%,·,0.7%,1.8%
CCC(C)c1ccc(NC(=O)c2cccs2)cc1 (stereo unspecified),0.447µM*,0.398µM*,7.94µM*,0.731µM*,0.675µM*
COc1ccc(C(=O)/C=C/Nc2ccc(C)cn2)cc1OC,1.58µM*,2.24µM*,11.2µM*,?,8.49µM*
CCCCNc1c(-c2cccc(SC(C)CC)c2)nc2ccc(Cl)cn12 (stereo unspecified),·,·,·,-1.9%,·
CC(C)CCNC(=O)CSCc1cnn(-c2ccccc2)c1-n1cccc1,·,·,·,·,-2.4%
Cc1cccc(CSc2ccc(-c3ccco3)nn2)c1,?,?,?,?,12µM*
SMILES,Rab9 prom act,NPC1 prom act,SMN2 splice up,ELG1 genotox,FLuc modulator
Cc1ccc(S(=O)(=O)N2CCC(c3nnc(-c4cccc(C)c4)o3)CC2)cc1,·,·,-19.4%,·,?
COc1ccc(C(=O)NCCn2cc(SCc3ccc(C(F)(F)F)cc3)c3ccccc32)cc1OC,·,·,-0.3%,·,-11.1%
O=C(Nc1ccccc1N1CCOCC1)c1ccc2ccccc2c1,3.3%,8.0%,·,-4.4%,10.7µM*
Cc1ccccc1NC(=O)Cc1nc(-c2ccc3ccccc3c2)cs1,0.2%,-2.3%,-22.9%,5.8%,-1.3%
O=C1/C(=C/c2cccnc2)Cc2ccc(Cl)cc21,5.3%,5.5%,·,-2.0%,12µM*
COc1ccccc1-c1ccc2ncnc(N(C)C)c2c1,·,·,-8.2%,·,·
Cc1ccc(OCCn2c(C)nc3ccccc32)cc1,-4.6%,-1.2%,·,-0.1%,-12.2%
COc1ccc(/C=C/C(=O)c2cc(Cl)ccc2O)c(OC)c1,21.9%,?,·,2.6%,10.7µM*
COc1ccc(CCNc2ncnc3c2cnn3-c2ccc(F)cc2)cc1,·,·,·,·,-15.5%
